A short description of experiment [1]: AP1 Signaling Pathway (AID 357).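 Note: ME-180 reporter cells stimulated with EGF at its EC50 level; % is set by controls: 0 for no effect and ±100 for the full control effect.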 The conditions noted are these: ME-180 AP-1-bla reporter, EGF-induced, beta-lactamase ratio, 5 h. The method, boiled down:
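In this screen, ME-180 cells in Opti-MEM with 0.5% dialyzed FBS received EC50 EGF and compound titrations for 5 h. AP-1 reporter beta-lactamase was detected via CCF4 ratio, giving AC50 for positive and negative modulators.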

Experiment [2] is described as follows: NFAT Signaling Pathway (AID 444).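 Note: carbachol stimulus at about its EC50 of 1 µM final; % is set by controls: 0 for no effect and ±100 for the full control effect.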 The conditions noted are these: Jurkat NFAT-bla M1, carbachol, beta-lactamase ratio, 5 h. The method, boiled down:
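Jurkat cells with NFAT-driven β-lactamase reporter and co-expressed M1 receptor, stimulated with carbachol (final 1 uM, ~EC50), compound titration, 5 h at 37 °C. CCF4 loaded 1 h at RT; 460/530 nm ratio gave %activity and AC50.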

The nature of experiment [3]: Stat Signaling Pathway (AID 446).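 Note: ME-180 cervical cancer cells given 40 pM IL-6 alongside compound; SIE-controlled beta-lactamase reporter measured as 460/530 nm FRET emission ratio; % is set by controls: 0 for no effect and ±100 for the full control effect.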 The note with it: ME-180 (cervical carcinoma) SIE beta-lactamase reporter, IL-6 stimulated, 5 h. Put shortly: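 FRET read-out (405 nm excitation, 460/530 nm emission) of a beta-lactamase reporter under a STAT-inducible element in ME-180 cervical carcinoma cells. Cells with compound receive 40 pM IL-6 for 5 h. Values are normalised to AC90 stimulation and AC90 JAK-inhibitor controls.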

For experiment [4], the target named is Glucocorticoid receptor (Homo sapiens) (UniProt P04150). Kind of experiment: GR-GFP Redistribution (AID 450;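 active = compounds whose dose series gives a full or clear partial fitted curve of increased nuclear translocation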; note: potency is the fitted concentration of half-maximal effect). The conditions noted are these: U2OS GR-GFP nuclear translocation, laser cytometry, 2 h.
Chain of Glucocorticoid receptor (Homo sapiens) (P04150 whole entry, looked up, the tested form may be a part): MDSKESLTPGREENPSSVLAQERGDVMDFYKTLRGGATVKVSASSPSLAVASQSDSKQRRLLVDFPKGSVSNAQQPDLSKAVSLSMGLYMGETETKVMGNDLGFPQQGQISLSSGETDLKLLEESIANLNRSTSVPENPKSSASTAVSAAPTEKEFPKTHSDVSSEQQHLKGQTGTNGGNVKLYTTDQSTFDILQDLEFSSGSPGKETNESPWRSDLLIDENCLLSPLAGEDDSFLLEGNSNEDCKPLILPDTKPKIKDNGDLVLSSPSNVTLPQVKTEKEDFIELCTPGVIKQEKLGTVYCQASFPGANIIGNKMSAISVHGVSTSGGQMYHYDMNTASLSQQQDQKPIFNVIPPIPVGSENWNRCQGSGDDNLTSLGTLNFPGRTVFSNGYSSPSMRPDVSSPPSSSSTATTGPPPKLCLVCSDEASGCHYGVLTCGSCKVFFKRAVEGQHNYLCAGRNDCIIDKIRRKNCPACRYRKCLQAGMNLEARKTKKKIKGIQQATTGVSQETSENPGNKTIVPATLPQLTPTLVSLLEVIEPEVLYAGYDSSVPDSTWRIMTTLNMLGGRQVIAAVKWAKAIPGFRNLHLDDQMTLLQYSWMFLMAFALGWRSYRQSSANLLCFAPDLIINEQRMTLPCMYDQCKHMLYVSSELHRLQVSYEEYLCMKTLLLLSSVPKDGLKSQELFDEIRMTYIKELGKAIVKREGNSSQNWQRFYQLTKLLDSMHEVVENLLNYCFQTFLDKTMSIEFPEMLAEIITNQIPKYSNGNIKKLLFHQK
Experiment [5] shares this target. Kind of experiment: GR-EFC Redistribution (AID 451; calls by dose curve; note: potency is the fitted concentration of half-maximal effect). The note with it: CHO-K1 GR-EFC translocation, beta-gal luminescence, 2 h. The method, boiled down: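 CHO-K1 cells expressing nuclear EA and GR-ED fragments of b-gal; compounds titrated up to 46 uM final, 2 h at 37 C. GR nuclear translocation read as complemented b-gal luminescence after 1 h RT detection.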
In experiment [6] the target is Mitogen-activated protein kinase 10 (Mus musculus) (UniProt Q61831). The experiment is described as follows: JNK3 AlphaScreen Assay (AID 530).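 Note: kinase came from lysate of stimulated human HepG2 cells; signal reports phosphorylation of biotinylated GST-cJun 1-79 at Ser73 with 10 µM ATP; % is set by controls: 0 for no effect and ±100 for the full control effect.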 The note with it: JNK3 lysate, c-Jun phosphorylation; series mostly up to 57.1 µM. The method, boiled down: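 Activity was read by AlphaScreen after JNK3-containing HepG2 lysate (cytokine pre-activated) phosphorylated biotinylated GST-cJun with 10 uM ATP at room temperature. Phospho-Ser73 cJun antibody with Protein-A acceptor beads provided detection.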

Experiment [7] is described as follows: Cell Viability - BJ (AID 421; calls by dose curve;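 note: potency is the fitted concentration of half-maximal effect; cells exposed to compound for 40 hours at 37 °C before readout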). The conditions noted are these: BJ fibroblast viability, qHTS. Put shortly:
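Cytotoxicity as drop in intracellular ATP (CellTiter-Glo, 20 min RT) after 40 hr compound exposure of BJ fibroblasts at 37 °C. Titrations scaled between DMSO and 100 uM tamoxifen, Hill-fitted for AC50.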
For orientation: qHTS replaces the single test concentration by a dilution series.

Experiment [8] can be described thus: Cell Viability - Hek293 (AID 427;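 active = compounds whose dose-response curve shows a full or clear partial loss of cell viability, called from curve shape rather than a numeric limit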;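 note: potency is the fitted concentration of half-maximal effect; cells exposed to compound for 40 hours at 37 °C before reading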). The conditions noted are these: qHTS. The method, boiled down:
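Luminescent ATP content (CellTiter-Glo, 20 min at room temperature) was measured after a 40 hr, 37 °C compound exposure of HEK293 cells. AC50 values came from Hill-equation fits of qHTS concentration-response data normalized to DMSO and 100 uM tamoxifen.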

Experiment [9] is described as follows: Cell Viability - HepG2 (AID 433; calls by dose curve; note: potency is the fitted concentration of half-maximal effect). The conditions noted are these: qHTS. Put shortly: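 HepG2 cells, 1500 per well, treated 40 hr at 37 °C in complete medium; viability from intracellular ATP by CellTiter-Glo luminescence. Normalized to DMSO and 100 uM tamoxifen; AC50 from Hill fit of qHTS concentration-response.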
Experiment [10] is described as follows: Cell Viability - NIH 3T3 (AID 541; active = well fitted curve in the direction sought with a large enough effect; an effect the other way counts as inactive or inconclusive; note: potency is the fitted concentration of half-maximal effect; nearly all actives have a fitted effect of over 25% in size). The conditions noted are these: NIH 3T3 cell viability, qHTS; activity change, negative = cytotoxicity: at 92.2 µM (top of the series). Put shortly: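 Intracellular ATP (CellTiter-Glo luminescence, 20 min at room temperature) measured after 40 hr compound exposure at 37 °C of 1000 NIH 3T3 mouse fibroblasts/well in complete medium; AC50 derived by Hill-equation modelling of qHTS concentration-response curves.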

Experiment [11] is described as follows: Cell Viability - SH-SY5Y (AID 544; active = well fitted curve in the direction sought with a large enough effect; an effect the other way counts as inactive or inconclusive; note: potency is the fitted concentration of half-maximal effect; nearly all actives have a fitted effect of over 55% in size). The conditions noted are these: SH-SY5Y neuroblastoma cell viability; series mostly up to 92.2 µM. Put shortly:
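Cytotoxicity measured via ATP-dependent luciferase luminescence (CellTiter-Glo) following 40 h, 37 °C exposure of 1500 SH-SY5Y cells per well. Concentration-response data were fitted with the standard Hill equation to give AC50.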

The nature of experiment [12]: Cell Viability - Renal Proximal Tubule (AID 545; active = well fitted curve in the direction sought with a large enough effect; an effect the other way counts as inactive or inconclusive; note: nearly all actives have a fitted effect of over 40% in size; note: potency is the fitted concentration of half-maximal effect;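 for activity change, negative = cytotoxicity: 0% = DMSO only and -100% = 100 µM tamoxifen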). The conditions noted are these: renal proximal tubule cells viability, primary cells of rat origin; series mostly up to 91.7 µM. The method, boiled down: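 Rat renal proximal tubule primary cells, 1000/well, exposed to compounds for 40 hr at 37 °C in complete medium; cellular ATP read by CellTiter-Glo luminescence. AC50 from concentration-response fitted with standard Hill equation.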

A short description of experiment [13]: Cell Viability - Mesenchymal (AID 546; active = well fitted curve in the direction sought with a large enough effect; an effect the other way counts as inactive or inconclusive;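 note: cells exposed to compound for 40 hours before reading; 0% = DMSO only and -100% = 100 µM tamoxifen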). The conditions noted are these: mesenchymal cells viability, qHTS; series mostly up to 91.7 µM. Put shortly:
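Human renal mesenchymal cells (glomerulus-derived), 1000 cells/well, 5 hr 37 °C pre-incubation; compound 40 hr, 37 °C; CellTiter-Glo, 20 min RT; luminescence; AC50 via Hill equation.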

Experiment [14] deals with Cytochrome P450 1A2 (Homo sapiens) (UniProt P05177). The experiment is described as follows: p450-cyp1a2 (AID 410; calls by dose curve;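 note: -100% = full effect of reference inhibitor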). The note with it: recombinant CYP1A2, luciferin-ME demethylation, luminescence; series mostly up to 25.6 µM. Put shortly:
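Luminescent demethylation readout: Luciferin-ME (100uM, equal to Km) turned over by 20nM CYP1A2 for 60 min at room temperature after NADPH regeneration addition, following 10 min compound preincubation. Normalization used 57 uM furafylline as full inhibition.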

A short description of experiment [15]: Cell Viability - Jurkat (AID 426;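 active = dose-dependent loss of cell ATP signal giving a full or clear fitted curve, ranked by lower potency value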; note: potency is the fitted concentration of half-maximal effect). The conditions noted are these: qHTS. Put shortly: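 Cytotoxicity taken as drop in cellular ATP (CellTiter-Glo luminescence, 20 min room temperature) after 40 hr, 37C treatment of 5000 Jurkat Clone E6-1 cells per well; concentration-response fitted with Hill equation for AC50.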
Experiment [16] is described as follows: Cell Viability - MRC5 (AID 434; calls by dose curve;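 note: potency is the fitted concentration of half-maximal effect; potency reflects cytotoxicity seen as loss of intracellular ATP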). The conditions noted are these: MRC5 lung fibroblast viability, qHTS. Put shortly: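 ATP luminescence read-out (CellTiter-Glo, 20 min RT) after 40 hr, 37 °C compound exposure of 1500 MRC5 cells/well. Data normalized to DMSO (basal) and 100 uM tamoxifen (100% inhibition); AC50 from standard Hill equation.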
The nature of experiment [17]: Cell Viability - SK-N-SH (AID 435; calls by dose curve; note: potency is the fitted concentration of half-maximal effect). The conditions noted are these: SK-N-SH neuroblastoma cell viability qHTS. Put shortly:
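SK-N-SH neuroblastoma cells (1500/well) treated 40 h at 37 °C in complete medium; viability read as cellular ATP by CellTiter-Glo luminescence. Normalized to DMSO and 100 uM tamoxifen; AC50 from Hill fits of qHTS concentration-response.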

Experiment [18] is described as follows: Cell Viability - HUV-EC-C (AID 542; active = well fitted curve in the direction sought with a large enough effect; an effect the other way counts as inactive or inconclusive; note: % is set by controls: 0 for no effect and ±100 for the full control effect; nearly all actives have a fitted effect of over 35% in size). The conditions noted are these: HUV-EC-C endothelial cell viability, qHTS; series mostly up to 92.2 µM. The method, boiled down:
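CellTiter-Glo luminescence measured ATP loss in HUV-EC-C cells (1000/well) after 40 hr compound exposure at 37 °C, in complete culture medium. Concentration-response data were Hill-fitted to give AC50.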

Experiment [19] can be described thus: Cell Viability - H-4-II-E (AID 543; active = well fitted curve in the direction sought with a large enough effect; an effect the other way counts as inactive or inconclusive; note: % is set by controls: 0 for no effect and ±100 for the full control effect; nearly all actives have a fitted effect of over 35% in size). The conditions noted are these: H-4-II-E rat hepatoma viability; series mostly up to 92.2 µM. The method, boiled down:
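CellTiter-Glo luminescence (intracellular ATP) measured after 40 h compound exposure at 37 °C in H-4-II-E rat hepatoma cells seeded at 1500/well. Values are AC50s fitted with the standard Hill equation.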

Where “and” joins values, the source holds several entries; their conditions need not be identical. Identical values can stand only once. Unmarked numbers belong to inactive results. Results filed as inconclusive are left out. Calls of active or inactive are those of the source. Unless noted, calls come from the whole dose curve; as a rule, active = well fitted curve in either direction with a large enough effect (not every such curve was filed as active); inconclusive = small, poorly fitted or top-dose-only effect, or another doubt; inactive = flat fitted curve, though single readings scatter.

Chain of Cytochrome P450 1A2 (Homo sapiens) (P05177 whole entry, looked up): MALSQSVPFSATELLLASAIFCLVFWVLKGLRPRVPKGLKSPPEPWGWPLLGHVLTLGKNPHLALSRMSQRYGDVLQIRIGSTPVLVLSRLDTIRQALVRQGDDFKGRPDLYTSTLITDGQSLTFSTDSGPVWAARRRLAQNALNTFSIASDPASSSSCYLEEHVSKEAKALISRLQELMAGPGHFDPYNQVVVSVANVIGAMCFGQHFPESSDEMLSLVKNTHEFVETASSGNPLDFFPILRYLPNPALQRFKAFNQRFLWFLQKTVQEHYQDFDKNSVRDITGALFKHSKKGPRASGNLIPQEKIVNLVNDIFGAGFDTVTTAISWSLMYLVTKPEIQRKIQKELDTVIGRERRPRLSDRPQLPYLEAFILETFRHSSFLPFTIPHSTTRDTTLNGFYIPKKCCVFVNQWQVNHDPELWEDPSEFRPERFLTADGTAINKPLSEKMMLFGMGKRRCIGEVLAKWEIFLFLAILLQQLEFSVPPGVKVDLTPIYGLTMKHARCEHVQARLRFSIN

Consider `N=c1c[n+](N2CCOCC2)[n-]o1`, for which the activity change, negative = inhibition is 18.9% in experiment [1] (at 17.2 µM (top of the series)), 9.68% in [1] (at 38 µM (top of the series)) and 3.52% in experiment [2] (at 38 µM (top of the series)). Also, the values for the activity, negative = inhibition in experiment [3] (at 17.2 µM (top of the series)) and in experiment [3] (at 38 µM (top of the series)) were 4.68% and -10.2%, respectively. Moreover, the Potency was > 46 µM and > 20.6 µM in experiment [4]; > 46 µM in [5]. For the same compound, the Potency entry in experiment [6] was “inactive”.

For the compound `COC(=O)C1=C(C)NC(C)=C(C(=O)OC)C1c1ccccc1[N+](=O)[O-]`, the activity change, negative = inhibition in experiment [1] (at 17.2 µM (top of the series)) is -27.7%; in experiment [2] (at 17.2 µM (top of the series)), -7.96%. For the same compound, the Potency was > 92 µM in [7]; > 92 µM in experiment [8]; > 92 µM in experiment [9]; > 46 µM and > 20.6 µM in [4]; > 46 µM and > 20.6 µM in [5]; 2 µM (active) in experiment [10]. Also, the results for the Potency in [11] and in experiment [12] were 25.1 µM (active) and 31.6 µM (active), respectively. The activity, negative = inhibition is -12.5% and -20.9% in experiment [3] (at 17.2 µM (top of the series)); -13.9% in experiment [3] (at 38 µM (top of the series)). The Potency result in [6] was “inactive”. In experiment [13], the compound was called inactive.

In the case of `Nc1ccc(S(=O)(=O)Nc2nccs2)cc1`, the activity change, negative = inhibition in [1] (at 17.2 µM (top of the series)) was -3.49%; in [2] (at 17.2 µM (top of the series)), 2.2%. Besides, the Potency entry in experiment [14], in experiment [6], in experiment [18], in experiment [19] and in experiment [12] was “inactive” throughout. The Potency in experiment [7], in experiment [15], in experiment [8], in experiment [9], in experiment [16] and in experiment [17] was > 92 µM each time. Moreover, the Potency in experiment [4] and in [5] was > 20.6 µM each time. For the same compound, in [3] (at 17.2 µM (top of the series)), the activity, negative = inhibition was -1.46%. Also, the outcome in experiment [13] was inactive.

As for `Nc1cc(=O)[nH]c(N)n1`, the activity change, negative = inhibition in experiment [1] (at 38 µM (top of the series)) was -5.58%; in [2] (at 38 µM (top of the series)), -0.946%. For the same compound, the Potency result in [14] was “inactive”. In addition, the activity, negative = inhibition in [3] (at 38 µM (top of the series)) was 1.02%.

With `Nc1ccc(S(=O)(=O)NC(=O)c2ccccc2)cc1`, the activity change, negative = inhibition in [1] (at 17.2 µM (top of the series)) was 13.8% and 7.16%; in experiment [2] (at 17.2 µM (top of the series)), 7.31% and -26.1%. Also, the Potency entry in experiment [14] and in experiment [6] was “inactive” each time. Besides, the activity, negative = inhibition in experiment [3] (at 17.2 µM (top of the series)) was -0.201% and -5.16%. For the same compound, the Potency in [4] and in experiment [5] was > 20.6 µM in each case.

The record behind these values is PubChem BioAssay (NCATS).
